In all, about 5,400 compounds went through this assay and about 190 (3.5%) showed an effect of 50% or more. This is one part of a sample in which strong results are shown more often than they occur.

This experiment has as its system Vero-E6. Description: primary screen, phospholipidosis by LipidTOX staining; higher = more effect of the substance. Conditions: 10 µM. An outline of the steps: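 Single-concentration screen at 10 μM, with DMSO 0.1 v/v % and amiodarone 10 μM as controls. Read-out is LipidTOX Red phospholipid staining, which tolerates aldehyde fixation, in Vero-E6 cells.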
Consider `CC(C(=O)O)c1ccc(C(=O)c2cccs2)cc1` (stereo not drawn), for which the result_ITMP is recorded as -0.4%.

As to `Clc1ccccc1CNC[C@H]1CC[C@H](CNCc2ccccc2Cl)CC1`, the result_ITMP is listed as 111%.

Turning to `CCCNCC(O)COc1ccccc1C(=O)CCc1ccccc1` (stereo not drawn), the result_ITMP was found to be 86.6%.

On to `O=C([O-])CCCc1ccccc1`, for which the result_ITMP was 0.94%.

For `CN[C@H]1CC[C@@H](c2ccc(Cl)c(Cl)c2)c2ccccc21`, the result_ITMP worked out at 56.1%.

With `CC(C)c1cc2c(cc1S(=O)(=O)O)[C@@]1(C)CCC[C@@](C)(C(=O)O)[C@@H]1CC2`, the result_ITMP is reported as -4.65%.

For `CCCC[N+]1(C)[C@@H]2C[C@@H](OC(=O)[C@H](CO)c3ccccc3)C[C@H]1[C@@H]1O[C@@H]12` (stereo partly drawn), the result_ITMP was -5.86%.

On to `C=CCn1c(=O)c2cnc(Nc3ccc(N4CCN(C)CC4)cc3)nc2n1-c1cccc(C(C)(C)O)n1`, for which the result_ITMP was 32.4%.

Regarding `O[C@@H]1CO[C@H]2[C@@H]1OC[C@@H]2O`, the result_ITMP is recorded as -0.79%.

For the compound `COc1cc(N)c(Cl)cc1C(=O)OCCN1CCCCC1`, the result_ITMP came to -1.25%.

On to `Nc1nc(=O)c2c([nH]1)NCC(CNc1ccc(C(=O)N[C@@H](CCC(=O)[O-])C(=O)[O-])cc1)N2C=O` (stereo partly drawn), for which the result_ITMP was found to be -2.25%.

For the compound `CO[C@@]1(NC(=O)C(C(=O)[O-])c2ccc(O)cc2)C(=O)N2C(C(=O)[O-])=C(CSc3nnnn3C)CO[C@@H]21` (stereo partly drawn), the result_ITMP is given as -4.09%.

Take `OC(CN1CCNCC1)Cn1c2ccc(Br)cc2c2cc(Br)ccc21` (stereo not drawn): the result_ITMP is recorded as 123%.

As to `C[C@@H](O[C@H]1OCCN(Cc2n[nH]c(=O)[nH]2)[C@H]1c1ccc(F)cc1)c1cc(C(F)(F)F)cc(C(F)(F)F)c1`, the result_ITMP was 2.55%.

With `Cc1[nH]c(/C=C2\C(=O)Nc3ccc(S(=O)(=O)N(C)c4cccc(Cl)c4)cc32)c(C)c1C(=O)N1CCN(C)CC1`, the result_ITMP was found to be 7.98%.

With `C=C1/C(=C\C=C2/CCC[C@]3(C)[C@@H]([C@H](C)/C=C/C=C/C(O)(CC)CC)CC[C@@H]23)C[C@@H](O)C[C@@H]1O`, the result_ITMP was -2.42%.

On to `O=C1NNc2nc(CN3Cc4ccccc4C3)nc3cccc1c23`, for which the result_ITMP is reported as 0.43%.

As to `Cn1cnc([N+](=O)[O-])c1Sc1[nH]cnc2ncnc1-2`, the result_ITMP is reported as -1.78%.

Consider `COc1cc(C(=O)N2CCC(N3CCN(C)CC3)CC2)ccc1Nc1ncc2c(n1)N(C)c1ccccc1C(=O)N2C`, for which the result_ITMP is on record as 37.9%.

With `C[C@H](CCC(=O)NCCS(=O)(=O)O)[C@H]1CC[C@H]2[C@@H]3[C@@H](O)C[C@@H]4C[C@H](O)CC[C@]4(C)[C@H]3CC[C@]12C`, the result_ITMP is reported as 3.34%.

As for `CCc1cccc(CC)c1N=C1NCCN1`, the result_ITMP amounted to -5.43%.

Take `O=C(CCCN1CCC2(CC1)C(=O)N(Cc1cccc(F)c1)CN2c1ccccc1)c1ccc(F)cc1`: the result_ITMP was 89%.

`CCN(CC)C(C)CN1c2ccccc2Sc2ccccc21` (stereo not drawn): the result_ITMP came to 63.9%.

In the case of `Nc1nc2[nH]nnc2c(=O)[nH]1`, the result_ITMP is recorded as 1.34%.

With `O=C(CCCN1CCC(O)(c2ccc(Br)cc2)CC1)c1ccc(F)cc1`, the result_ITMP was found to be 14.8%.

Consider `NS(=O)(=O)NCCNc1nonc1/C(=N\c1ccc(F)c(Br)c1)NO`, for which the result_ITMP is -3.83%.

Consider `CN1CCN2c3ccccc3Cc3ccccc3C2C1` (stereo not drawn), for which the result_ITMP is 15.9%.

Take `C/C(=N\NC(=S)NNC(=S)Nc1ccccc1Cl)c1ccccn1`: the result_ITMP is recorded as -0.18%.

Turning to `C[C@]12CCC(=O)C=C1C=CC1C2CC[C@@]2(C)C1CC[C@@]2(O)CCC(=O)[O-]` (stereo partly drawn), the result_ITMP came to -3.36%.

Regarding `CC1CCC(O)C/C1=C\C=C1/CCCC2(C)C1CCC2C(C)/C=C/C(C)C(C)C` (stereo not drawn), the result_ITMP was 0.34%.

For the compound `Cc1ncc(NC(=O)c2ccc(CN3CCN(C)CC3)c(C(F)(F)F)c2)cc1Nc1nccc(-c2cccnc2)n1`, the result_ITMP is listed as 9.33%.

Regarding `O=C(NOCCO)c1cc(CN2OCCCC2=O)c(F)c(F)c1Nc1ccc(I)cc1F`, the result_ITMP worked out at -1.3%.

Consider `CN1C2CC(O)[C@H]1C[C@@H](OC(=O)[C@H](CO)c1ccccc1)C2` (mixture of isomers), for which the result_ITMP was found to be -3.11%.

For the compound `Cc1ccc(NC(=O)c2cccc(N(C)C)c2)cc1NC(=O)c1ccc(O)cc1`, the result_ITMP is listed as -6.05%.

`NCC(O)(CS(=O)(=O)O)c1ccc(Cl)cc1` (stereo not drawn): the result_ITMP is on record as -4.58%.

On to `CC1(C)C[C@@H]1C(=O)N/C(=C\CCCCSC[C@H](N)C(=O)[O-])C(=O)O`, for which the result_ITMP is listed as -1.62%.

Take `CCOC(=O)C1CSC(Cc2ccc(OCc3ccc([N+](=O)[O-])cc3)cc2)N1` (stereo not drawn): the result_ITMP amounted to -2.45%.

Consider `CC1(C)CCC(C)(C)c2c1cc(C(=O)Nc1cc(F)c(C(=O)O)c(F)c1)c(O)c2Cl`, for which the result_ITMP is recorded as -2.47%.

For the compound `CO/N=C(/C(=O)N[C@@H]1C(=O)N2C(C(=O)[O-])=C(CSc3nc(=O)c([O-])nn3C)CS[C@H]12)c1csc(N)n1`, the result_ITMP is -8.18%.

On to `CCCCN1[C@@H]2CC[C@H]1C[C@@H](OC(c1ccc(F)cc1)c1ccc(F)cc1)C2`, for which the result_ITMP was 51.4%.

With `C[C@H](Oc1cc(-c2cnn(C3CCNCC3)c2)cnc1N)c1c(Cl)ccc(F)c1Cl`, the result_ITMP was found to be 70.2%.

With `CO/N=C(\C(=O)N[C@@H]1C(=O)N2C(C(=O)[O-])=C(COC(N)=O)CS[C@H]12)c1ccco1`, the result_ITMP came to -1.04%.

Turning to `CC1(C)S[C@@H]2[C@H](NC(=O)COc3ccccc3)C(=O)N2[C@H]1C(=O)[O-]`, the result_ITMP was -2.47%.

Regarding `CCCCc1oc2ccccc2c1C(=O)c1cc(I)c(OCCN(CC)CC)c(I)c1`, the result_ITMP turned out to be 55.1%.

For `C=C1/C(=C\C=C2/CCC[C@]3(C)[C@@H]([C@H](C)CCCC(C)(C)O)CC[C@@H]23)C[C@@H](O)C[C@@H]1O`, the result_ITMP is -1.95%.

For the compound `CCCCc1nc(Cl)c(C(=O)O)n1Cc1ccc(-c2ccccc2-c2nnn[nH]2)cc1`, the result_ITMP is recorded as -4.07%.

For the compound `CC(C)(C)c1ccc(C(O)CCCN2CCC(C(O)(c3ccccc3)c3ccccc3)CC2)cc1` (stereo not drawn), the result_ITMP amounted to -4.73%.

In the case of `Cc1cc(Nc2cc(CN3CCOCC3)c3nc(C)c(Cc4ccc(Cl)cc4F)n3n2)[nH]n1`, the result_ITMP is on record as 13%.

On to `CC1(C)S[C@@H]2[C@H](NC(=O)C(C(=O)[O-])c3ccccc3)C(=O)N2[C@H]1C(=O)[O-]` (stereo partly drawn), for which the result_ITMP is on record as -1.48%.

For the compound `CCn1c(-c2ccc(Cl)cc2)n[nH]c1=O`, the result_ITMP was -4.76%.

Regarding `O=C(NC(Cc1c[nH]c2ccccc12)C(=O)[O-])c1ccc(Cl)cc1` (stereo not drawn), the result_ITMP was -0.44%.

Take `O=C(O)[C@H]1CC[C@H](c2cc3cccnc3c(-c3cccc(F)c3)n2)CC1`: the result_ITMP is -0.01%.

With `COc1ccccc1C1(O)CCN(CCCn2c3ccccc3c3ccccc32)CC1`, the result_ITMP was determined as 52.4%.

`O=[N+]([O-])O[C@@H]1CO[C@H]2[C@@H]1OC[C@@H]2O`: the result_ITMP is given as -9.17%.

As for `C[C@]12CC[C@H](O)C[C@H]1CC[C@@H]1[C@@H]2CC[C@]2(C)[C@@H](c3ccc(=O)oc3)C[C@H]3O[C@]132`, the result_ITMP is -2.23%.

In the case of `CCOC(=O)Nc1ccc2c(c1)N(C(=O)CCN1CCOCC1)c1ccccc1S2`, the result_ITMP amounted to -8.3%.

In the case of `C[N@+]12CCCC[C@@H]1CCC(=C(c1cccs1)c1cccs1)C2` (racemic), the result_ITMP is reported as -3.77%.

For `C[C@@H]1CC2C3CCC4=CC(=O)C=C[C@]4(C)[C@@]3(F)[C@@H](O)C[C@]2(C)[C@@]1(O)C(=O)COP(=O)([O-])[O-]` (stereo partly drawn), the result_ITMP is -3.97%.

In the case of `C/N=C(/NS(=O)(=O)c1ccc(Cl)cc1)N1CC(c2ccccc2)C(c2ccc(Cl)cc2)=N1` (racemic), the result_ITMP is reported as -1.59%.

In the case of `Cc1cc2c(s1)Nc1ccccc1N=C2N1CCN(C)CC1`, the result_ITMP is reported as -8.9%.

`CCn1c(=O)[nH]c2ccccc21`: the result_ITMP amounted to -2.45%.

For the compound `O=C(NCCCN1CCCCCC1)C(c1ccccc1)C1CCCCC1` (stereo not drawn), the result_ITMP was 36.5%.

In the case of `Cc1nc(=O)c2c([nH]1)CCSC2`, the result_ITMP was -2.05%.

As to `CC(C)c1cc(C(=O)N2Cc3ccc(CN4CCN(C)CC4)cc3C2)c(O)cc1O`, the result_ITMP was 8.21%.

On to `C[C@]12CCC(=O)C=C1CC[C@@H]1[C@@H]2CC[C@@]2(C)[C@H]1CC[C@]2(C)O`, for which the result_ITMP is 0.46%.

Regarding `CC(=O)OCC1=C(C(=O)[O-])N2C(=O)[C@@H](NC(=O)CSc3ccncc3)[C@H]2SC1`, the result_ITMP is -1.36%.

Consider `N=C1NCCN1CC(=O)O`, for which the result_ITMP was 1.96%.

On to `CN1CCC2=C(C1)c1ccccc1Cc1ccccc12`, for which the result_ITMP is 52.7%.

Take `COc1cc2c(NC3CCN(C(C)C)CC3)nc(C3CCCCC3)nc2cc1OCCCN1CCCC1`: the result_ITMP came out at 60.7%.

As for `NC(=O)[C@@H]1CC[C@@H]2CN1C(=O)N2OS(=O)(=O)[O-]`, the result_ITMP is -0.26%.

Regarding `Cc1cc(N2CCOCC2)cc2nc(-c3c(NC[C@@H](O)c4cccc(Cl)c4)cc[nH]c3=O)[nH]c12`, the result_ITMP turned out to be -0.86%.

`c1cc(OCCN2CCCCC2)cc(-c2n[nH]c3ccc(-c4ncn[nH]4)cc23)c1`: the result_ITMP amounted to -0.52%.

Take `CC(C)[C@@H]1C(=O)N(S(C)(=O)=O)[C@@H]2CCN(C(=O)/C=C/CN3CCCCC3)[C@H]21`: the result_ITMP is 0.42%.

For `Cc1noc(-c2ccc(-c3ccc(CC(=O)[O-])cc3)cc2)c1NC(=O)O[C@H](C)c1ccccc1`, the result_ITMP is reported as -0.34%.

Take `N=C(N)Nc1ccc2[nH]c3c(c2c1)C[C@@]1(O)C2Cc4ccc(O)c5c4[C@@]1(CCN2CC1CC1)[C@H]3O5`: the result_ITMP is on record as -0.46%.

For the compound `CC(=O)O[C@@]12CO[C@@H]1C[C@H](O)[C@@]1(C)C(=O)[C@H](O)C3=C(C)[C@@H](O)C[C@@](O)([C@@H](OC(=O)c4ccccc4)[C@H]21)C3(C)C`, the result_ITMP was -5.35%.

In the case of `CC(C)COCC(CN(Cc1ccccc1)c1ccccc1)N1CCCC1` (stereo not drawn), the result_ITMP is 66.8%.

Regarding `CN[C@@H]1C(OC2[C@H](O[C@H]3[C@H](O)[C@@H](O)[C@H](NC(=N)N)[C@@H](O)[C@@H]3NC(=N)N)OC(C)[C@]2(O)CO)OC(CO)C(O)C1O` (stereo partly drawn), the result_ITMP is -3.92%.

Source of the values: PMC13083723 (Patterns, 2026).
